# Measurements: PubChem BioAssay (NCATS)
# Several values for one entry are separate records, joined by “and”; a condition that tells them apart may be missing. Equal values may be shown once. Records with an inconclusive call do not appear. Values without a mark were called inactive. Activity calls are given as the source filed them. Calls come from the whole dose curve; as a rule, active = well fitted cell-killing curve with a large enough effect; inconclusive = small, poorly fitted or top-dose-only effect; inactive = no such curve, though single readings can be large or run the other way.
# Assay: qHTS of pediatric cancer cell lines to identify multiple opportunities for drug repurposing: Confirmatory screen for U-2 OS cells (AID 1347122); note: nearly all actives have a fitted effect of over 65% in size
# Conditions: U-2 OS osteosarcoma cell viability; series mostly up to 45.9 µM; activity change, negative = cytotoxicity: at the top concentration
# Description: Drug repurposing or repositioning has been offered as a strategy for drug development in oncology programs. This approach has special potential for childhood cancers and other rare or orphan diseases, where the expected return on new drug development has been a disincentive to pharmaceuticals.
# In this project we exploit the poly-pharmacology of drugs to discover new indications via phenotypic screening of a panel of 19 well-characterized cell lines derived from solid tumors seen in children and adolescents. The goal is to identify approved drugs with previously unrecognized anticancer properties that has the potential to reveal new mechanisms and biological processes involved in carcinogenesis or drug resistance. We employed a titration-based paradigm (quantitative high-throughput screening or qHTS), where all compounds were tested at multiple concentrations for their effect on cell viability. Concentration-response curves (CRCs) were derived directly from the primary screen, and both potency and efficacy values were used to identify compounds with robust bioactivity profiles. We screened the NIH Chemical Genomics Center (NCGC) Pharmaceutical Collection (NPC) and Mechanism Interrogation Plate (MIPE) small molecule collections of approved and investigational compounds against these cell lines; and measured metabolically active cells after 48 hours of compound treatment as a proxy for cell viability.
# Assay Submitter: Nathalia J. Martinez, National Center for Advancing Translational Sciences, National Institutes of Health, Rockville, MD, USA; email: natalia.martinez@nih.gov
# [1] Shen, M et al. Quantitative high-throughput phenotypic screening of pediatric cancer cell lines identifies multiple opportunities for drug repurposing. Oncotarget 2017 Dec 19;9(4):4758-4772. PMID 29435139.
# The cells were obtained from University of North Carolina (UNC), Pediatric Preclinical Testing Program (PPT), and Coriell Institute (CI).
# qHTS cell viability assay:
# Cells were assayed in growth media at a density of 500-1,000 cells/well. Five microliters of cells were dispensed into 1,536-well, white, solid-bottom, TC-treated plates (Greiner Bio One) using a multidrop dispenser and incubated at 37 degrees C, 5% CO2, under a humidified atmosphere for 5 hours. Twenty-three nanoliters of compounds and controls (neutral control DMSO or positive control bortezomib at final concentration of 2.3 µM) were subsequently transferred by Kalypsys pintool. For primary screens, the MIPE collection was tested at 11-point dilutions (final concentrations range from 0.78 nM to 46 µM) and the NPC collection at 8-point dilutions (final concentrations range from 0.59 nM to 46 µM). Compounds tested in follow-up screens were assayed at 11-point dilutions. Cells were incubated for 48 hours, followed by addition of 3 µL of CellTiter-Glo (Promega). After a 15 min incubation at room temperature, samples were analyzed for luminescence intensity using a ViewLux High-throughput CCD imager equipped with clear filters.
# Potency is the fitted concentration of half-maximal effect.
SMILES,Potency,outcome,"activity change, negative = cytotoxicity"
Cc1cc(OCCCc2c(C(=O)O)n(Cc3cccnc3)c3c(-c4c(COc5ccc(N6CCN([S+](C)(=O)[O-])CC6)cc5)nn(C)c4C)cccc23)cc(C)c1Cl,2.61 µM (active),–,–
O=C1c2ccccc2-[n+]2ccc3c([nH]c4ccccc43)c21,1.17 µM (active),–,–
CC1(C)S[C@H]2[C@H](NC(=O)[C@@H](N)c3ccc(O)cc3)C(=O)N2[C@@H]1C(=O)O,–,inactive,–
COc1ccc(-c2nc(N3CCOCC3)c3sc(CN(C)c4ncc(C(=O)NO)cn4)cc3n2)cn1,0.522 µM (active),–,–
O=C(Nc1cccc(Br)c1)c1cccc(S(=O)(=O)N2CCCCCC2)c1,–,–,-26.2%
O=C(NCc1ccncc1)C12C[C@H]3C[C@@H](C1)CC(c1ccc(Cl)cc1)(C3)C2,26.1 µM (active),–,–
CC(=O)O[C@]1(C(C)=O)CC[C@@H]2[C@@H]3C[C@H](C)C4=CC(=O)CC[C@]4(C)[C@H]3CC[C@@]21C,–,–,-40.6%
OC[C@H]1O[C@@H](n2cnc3c2NC=NC[C@@H]3O)C[C@H]1O,–,inactive,–
CC=C(C)C(=O)O[C@H]1C(C)=C[C@]23C(=O)[C@@H](C=C(CO)[C@@H](O)[C@]12O)[C@H]1[C@@H](C[C@H]3C)C1(C)C,0.0233 µM (active),–,–
CN(C)C1CCN(C(=O)c2ccc(NC(=O)Nc3nc(N4CCOCC4)nc(N4CCOCC4)n3)cc2)CC1,3.69 µM (active),–,–
COc1cccc(-c2cc(=O)c3ccccc3o2)c1N,–,–,24.1%
CO[C@H]1C[C@@H]2CC[C@@H](C)[C@@](O)(O2)C(=O)C(=O)N2CCCC[C@@H]2C(=O)O[C@H]([C@H](C)C[C@@H]2CC[C@H](OP(C)(C)=O)[C@H](OC)C2)CC(=O)[C@H](C)C=C(C)[C@@H](O)[C@@H](OC)C(=O)[C@H](C)C[C@H](C)C=CC=CC=C1C,14.7 µM (active),–,–
CC[C@]1(O)C[C@@H]2CN(CCc3c([nH]c4ccccc34)[C@@](C(=O)OC)(c3cc4c(cc3OC)N(C=O)[C@@H]3C45CCN4CC=C[C@](CC)([C@H]45)[C@@H](OC(C)=O)[C@]3(O)C(=O)OC)C2)C1 (stereo partly specified),–,–,10.3%
COc1cc(N2CCC(N3CCN(C)CC3)CC2)ccc1Nc1ncc(Cl)c(Nc2ccccc2S(=O)(=O)C(C)C)n1,0.465 µM (active),–,–
CC(=O)Nc1ccc([C@H](C)C(=O)Nc2ncc(C(C)C)s2)cc1,1.47 µM (active),–,–
COc1cc2nc(-c3ccc(N4CCN(C)CC4)cc3)nc(NCCN3CCOCC3)c2cc1OC,0.261 µM (active),–,–
Nc1ncnc2c1ncn2[C@@H]1O[C@@H](CO)[C@H](O)[C@H]1O,–,–,-11.2% [at 29.5 µM]
CO[C@H]1C(=O)[C@]2(C)[C@@H](OC)C[C@H]3OC[C@@]3(OC(C)=O)[C@H]2[C@H](OC(=O)c2ccccc2)[C@]2(O)C[C@H](OC(=O)[C@H](O)[C@@H](NC(=O)OC(C)(C)C)c3ccccc3)C(C)=C1C2(C)C,0.0185 µM (active),–,–

SMILES,Potency,outcome,"activity change, negative = cytotoxicity"
CC(C)(C(=O)NCC(F)(F)C(F)(F)F)C(=O)N[C@@H]1C(=O)Nc2ccccc2-c2ccccc21,–,–,-26.1%
CC(C)n1nc(-c2ccc3oc(N)nc3c2)c2c(N)ncnc21,0.0928 µM (active),–,–
CN[C@@H](C)C(=O)N[C@H]1CN(C(=O)CC(C)C)CC[C@H]2CC[C@@H](C(=O)NC(c3ccccc3)c3ccccc3)N2C1=O,–,–,-13.1%
CC1(C)O[C@H]2C[C@@H]3[C@H]4CCC5=CC(=O)C=C[C@]5(C)[C@@]4(F)[C@@H](O)C[C@]3(C)[C@]2(C(=O)CO)O1,–,–,29%
COc1cc2ncnc(Nc3ccc(F)c(Cl)c3)c2cc1OCCCN1CCOCC1,26.9 µM (active),–,–
O=c1cc(-c2ccc(O)cc2)oc2cc(O)cc(O)c12,–,–,35.5%
O=C1C(Cl)=C(NCCN2CCOCC2)C(=O)c2ncccc21,1.65 µM (active),–,–
NS(=O)(=O)c1cccc2c1C(=O)c1cccc(O)c1C2=O,1.04 µM (active),–,–
COc1ccc(-c2coc3cc(O)cc(O)c3c2=O)cc1,–,–,34.9%
Oc1ccc(C2CCN(c3ccnc4ccccc34)CC2)cc1O,2.93 µM (active),–,–
CCOc1ccc(Nc2nc(-c3c(C)nc4ccccn34)cs2)cc1,0.165 µM (active),–,–
CC1(C)CCC2=C(O1)c1ccccc1C(=O)C2=O,23.3 µM (active),–,–
Cc1nnc(C(C)C)n1C1C[C@H]2CC[C@@H](C1)N2CC[C@H](NC(=O)C1CCC(F)(F)CC1)c1ccccc1 (stereo partly specified),–,–,7.52%
CC[C@]1(O)C[C@@H]2CN(CCc3c([nH]c4ccccc34)[C@@](C(=O)OC)(c3cc4c(cc3OC)N(C)[C@H]3[C@@](O)(C(=O)OC)[C@H](OC(C)=O)[C@]5(CC)C=CCN6CC[C@]43[C@@H]65)C2)C1,369 nM (active) and 1.17 µM (active),–,–
CC1(C)CCC[C@@]2(C)[C@@H]1CC[C@@]1(C)OC(=O)C[C@H]21,–,–,-100%
NC1=N[C@@]2(c3cc(NC(=O)c4ccc(F)cn4)ccc3F)COC[C@@H]2CS1,–,inactive,–
N[C@@]1(C(=O)O)CS(=O)(=O)[C@H]2[C@H](C(=O)O)[C@H]21,–,–,12.5%
CCc1ccc(OCc2ccccc2C(=O)Nc2ccc3nc(C)cc(N)c3c2)cc1,8.27 µM (active),–,–
